# Measurements as given in PubChem BioAssay AID1159580 (chemical genetic matrix, 2015).
# In all, about 5,500 compounds went through this assay and about 2,000 (36%) were called active. Roughly 18% stayed inconclusive and do not appear here. The list shows a part of the results. A number with no mark means an inactive call. Cut-off read from the data, not from the text of the source: active = normalized growth mostly below about 0.91 (no sharp cut-off); inconclusive = no clear call, values can overlap the other calls; inactive = mostly above about 0.92.
# Assay: chemical genetic growth profiling, strain panel (AID 1159580);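 note: tested at 20 µM; growth read once vehicle control cultures reached saturation at 30 °C; 1 = growth at the plate median or of vehicle wells; lower values mean less growth of the strain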
# Settings: growth OD
smiles,measurement,setting,value
COc1cc(C(=O)N2CCOCC2)cc(OC)c1OC,normalized growth,"S. cerevisiae deletion strains, locus YJR075W, strain HOC1, hits give low values",1
same,normalized growth,"S. cerevisiae deletion strains, locus YKL009W, strain mrt4, hits give low values",0.926
same,normalized growth,"S. cerevisiae deletion strains, locus YKL068W, hits give low values",0.988
same,normalized growth,"S. cerevisiae deletion strains, locus YKL085W, strain MDH1 (second series), hits give low values",0.353 (active)
same,normalized growth,"S. cerevisiae deletion strains, locus YKL085W, strain MDH1, hits give low values",0.353 (active)
same,normalized growth,"S. cerevisiae deletion strains, locus YKL160W, strain elf1, hits give low values",1
same,normalized growth,"S. cerevisiae deletion strains, locus YKL190W, strain CNB1, hits give low values",1.01
same,normalized growth,"S. cerevisiae deletion strains, locus YKR001C, strain vps1, hits give low values",0.127 (active)
same,normalized growth,"S. cerevisiae deletion strains, locus YKR026C, strain gcn3, hits give low values",0.975
same,normalized growth,"S. cerevisiae deletion strains, locus YKR091W, strain srl3, hits give low values",0.977
same,normalized growth,"S. cerevisiae deletion strains, locus YLL001W, strain dnm1, hits give low values",0.987
same,normalized growth,"S. cerevisiae deletion strains, locus YLL026W, hits give low values",0.984
same,normalized growth,"S. cerevisiae deletion strains, locus YLL041C, strain sdh2, hits give low values",0.981
same,normalized growth,"S. cerevisiae deletion strains, locus YLR027C, strain aat2, hits give low values",1.01
same,normalized growth,"S. cerevisiae deletion strains, locus YLR039C, strain RIC1, hits give low values",1.04
same,normalized growth,"S. cerevisiae deletion strains, locus YLR058C, strain SHM2, hits give low values",1.01
same,normalized growth,"S. cerevisiae deletion strains, locus YLR102C, strain apc9, hits give low values",0.102 (active)
same,normalized growth,"S. cerevisiae deletion strains, locus YLR113W, strain HOG1, hits give low values",0.999
same,normalized growth,"S. cerevisiae deletion strains, locus YLR221C, strain rsa3, hits give low values",0.968
same,normalized growth,"S. cerevisiae deletion strains, locus YLR258W, strain gsy2, hits give low values",1.01
same,normalized growth,"S. cerevisiae deletion strains, locus YLR262C, strain YPT6 (second series), hits give low values",1.02
same,normalized growth,"S. cerevisiae deletion strains, locus YLR262C, strain YPT6, hits give low values",1.06
same,normalized growth,"S. cerevisiae deletion strains, locus YLR268W, strain sec22, hits give low values",0.0891 (active)
same,normalized growth,"S. cerevisiae deletion strains, locus YLR320W, strain mms22, hits give low values",0.982
same,normalized growth,"S. cerevisiae deletion strains, locus YLR330W, strain CHS5, hits give low values",1
same,normalized growth,"S. cerevisiae deletion strains, locus YLR342W, strain FKS1 (second series), hits give low values",1.06
same,normalized growth,"S. cerevisiae deletion strains, locus YLR342W, strain FKS1, hits give low values",0.967
same,normalized growth,"S. cerevisiae deletion strains, locus YLR357W, strain rsc2, hits give low values",0.998
same,normalized growth,"S. cerevisiae deletion strains, locus YLR370C, strain arc18, hits give low values",1
same,normalized growth,"S. cerevisiae deletion strains, locus YLR371W, strain rom2, hits give low values",0.0857 (active)
same,normalized growth,"S. cerevisiae deletion strains, locus YLR384C, strain iki3, hits give low values",0.984
same,normalized growth,"S. cerevisiae deletion strains, locus YLR418C, strain cdc73, hits give low values",0.102 (active)
same,normalized growth,"S. cerevisiae deletion strains, locus YML016C, strain PPZ1, hits give low values",1.01
same,normalized growth,"S. cerevisiae deletion strains, locus YML032C, strain rad52, hits give low values",0.845 (active)
same,normalized growth,"S. cerevisiae deletion strains, locus YML120C, strain ndi1, hits give low values",0.985
same,normalized growth,"S. cerevisiae deletion strains, locus YML124C, strain tub3, hits give low values",0.158 (active)
same,normalized growth,"S. cerevisiae deletion strains, locus YMR058W, strain fet3, hits give low values",0.987
same,normalized growth,"S. cerevisiae deletion strains, locus YMR078C, strain ctf18, hits give low values",0.205 (active)
same,normalized growth,"S. cerevisiae deletion strains, locus YMR125W, strain sto1, hits give low values",0.993
same,normalized growth,"S. cerevisiae deletion strains, locus YMR129W, hits give low values",0.982
same,normalized growth,"S. cerevisiae deletion strains, locus YMR205C, strain PFK2, hits give low values",0.982
same,normalized growth,"S. cerevisiae deletion strains, locus YMR223W, strain ubp8, hits give low values",0.0851 (active)
same,normalized growth,"S. cerevisiae deletion strains, locus YMR231W, strain pep5, hits give low values",0.975
same,normalized growth,"S. cerevisiae deletion strains, locus YMR263W, strain SAP30, hits give low values",1
same,normalized growth,"S. cerevisiae deletion strains, locus YMR307W, strain GAS1, hits give low values",1.06
same,normalized growth,"S. cerevisiae deletion strains, locus YNL067W, strain RPL9B, hits give low values",1
same,normalized growth,"S. cerevisiae deletion strains, locus YNL071W, strain lat1, hits give low values",0.987
same,normalized growth,"S. cerevisiae deletion strains, locus YNL128W, strain TEP1, hits give low values",1
same,normalized growth,"S. cerevisiae deletion strains, locus YNL153C, strain GIM3, hits give low values",0.997
same,normalized growth,"S. cerevisiae deletion strains, locus YNL183C, strain NPR1, hits give low values",0.967
same,normalized growth,"S. cerevisiae deletion strains, locus YNL209W, strain ssb2, hits give low values",0.981
same,normalized growth,"S. cerevisiae deletion strains, locus YNL233W, strain BNI4, hits give low values",0.992
same,normalized growth,"S. cerevisiae deletion strains, locus YNL248C, strain rpa49, hits give low values",0.991
same,normalized growth,"S. cerevisiae deletion strains, locus YNL250W, strain rad50, hits give low values",0.531 (active)
same,normalized growth,"S. cerevisiae deletion strains, locus YNL271C, strain bni1, hits give low values",0.214 (active)
same,normalized growth,"S. cerevisiae deletion strains, locus YNL298W, strain CLA4, hits give low values",0.456 (active)
same,normalized growth,"S. cerevisiae deletion strains, locus YNL307C, strain MCK1, hits give low values",0.0679 (active)
same,normalized growth,"S. cerevisiae deletion strains, locus YNL322C, strain KRE1 (second series), hits give low values",0.975
same,normalized growth,"S. cerevisiae deletion strains, locus YNL322C, strain KRE1, hits give low values",1.01
same,normalized growth,"S. cerevisiae deletion strains, locus YNR049C, strain mso1, hits give low values",0.971
same,normalized growth,"S. cerevisiae deletion strains, locus YNR052C, strain pop2, hits give low values",1.04
same,normalized growth,"S. cerevisiae deletion strains, locus YOL006C, strain TOP1, hits give low values",1.05
same,normalized growth,"S. cerevisiae deletion strains, locus YOL147C, strain pex11, hits give low values",0.829 (active)
same,normalized growth,"S. cerevisiae deletion strains, locus YOR001W, strain rrp6, hits give low values",0.967
same,normalized growth,"S. cerevisiae deletion strains, locus YOR061W, strain CKA2, hits give low values",1.01
same,normalized growth,"S. cerevisiae deletion strains, locus YOR069W, strain VPS5, hits give low values",1.01
same,normalized growth,"S. cerevisiae deletion strains, locus YOR070C, strain gyp1, hits give low values",0.982
same,normalized growth,"S. cerevisiae deletion strains, locus YOR080W, strain dia2, hits give low values",0.979
same,normalized growth,"S. cerevisiae deletion strains, locus YOR083W, strain WHI5, hits give low values",1.01
same,normalized growth,"S. cerevisiae deletion strains, locus YOR106W, strain vam3, hits give low values",1.01
same,normalized growth,"S. cerevisiae deletion strains, locus YOR136W, strain idh2, hits give low values",0.0963 (active)
same,normalized growth,"S. cerevisiae deletion strains, locus YOR144C, strain elg1, hits give low values",1.01
same,normalized growth,"S. cerevisiae deletion strains, locus YOR184W, strain ser1, hits give low values",0.0727 (active)
same,normalized growth,"S. cerevisiae deletion strains, locus YOR231W, strain MKK1, hits give low values",1.01
same,normalized growth,"S. cerevisiae deletion strains, locus YOR265W, strain rbl2, hits give low values",1
same,normalized growth,"S. cerevisiae deletion strains, locus YOR270C, strain vph1, hits give low values",0.978
same,normalized growth,"S. cerevisiae deletion strains, locus YOR290C, strain snf2, hits give low values",1.01
same,normalized growth,"S. cerevisiae deletion strains, locus YOR316C, strain cot1, hits give low values",0.0956 (active)
same,normalized growth,"S. cerevisiae deletion strains, locus YPL051W, strain arl3, hits give low values",0.993
same,normalized growth,"S. cerevisiae deletion strains, locus YPL055C, strain LGE1, hits give low values",1
same,normalized growth,"S. cerevisiae deletion strains, locus YPL078C, strain atp4, hits give low values",0.982
same,normalized growth,"S. cerevisiae deletion strains, locus YPL106C, strain sse1, hits give low values",0.998
same,normalized growth,"S. cerevisiae deletion strains, locus YPL240C, strain hsp82, hits give low values",1
same,normalized growth,"S. cerevisiae deletion strains, locus YPL241C, strain CIN2, hits give low values",1.01
same,normalized growth,"S. cerevisiae deletion strains, locus YPL256C, strain CLN2, hits give low values",1.07
same,normalized growth,"S. cerevisiae deletion strains, locus YPR119W, strain clb2, hits give low values",0.143 (active)
same,normalized growth,"S. cerevisiae deletion strains, locus YPR141C, strain kar3, hits give low values",1.03
same,normalized growth,"S. cerevisiae deletion strains, locus YPR163C, strain tif3, hits give low values",0.0748 (active)
same,normalized growth,"S. cerevisiae deletion strains, locus YPR167C, strain met16, hits give low values",0.0923 (active)
same,normalized growth,"S. cerevisiae deletion strains, strain wtn01, hits give low values",0.0623 (active)
same,normalized growth,"S. cerevisiae strains, strain wild type, hits give low values",1.01
